# Test results: PubChem BioAssay (Tox21)
# Results filed as inconclusive are left out. Entries that show only a call come without a potency. Unmarked numbers belong to inactive results. Activity calls are given as the source filed them. Unless noted, calls come from the whole dose curve; as a rule, active = well fitted curve in the direction sought with a large enough effect in the repeat runs; inconclusive = weak or mixed curves; inactive = no such curve, though single readings can be large; an effect the other way counts as inactive or inconclusive.
# Key:
# [1] = qHTS assay to identify small molecule antagonists of the vitamin D receptor (VDR) signaling pathway - cell viability counter screen (AID 743225); note: nearly all actives have a fitted effect of over 50% in size
# Outline: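 Parallel cytotoxicity test: VDR-UAS-bla HEK 293T, 3 nM (final) 1-alpha,25-dihydroxyvitamin D3 with test compound, 16 h, 37C. Endpoint is CellTiter-Glo luminescence in the same wells.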
# [2] = qHTS assay to identify small molecule agonists of the NFkB signaling pathway (AID 1159509; active = well fitted curve in the direction sought with a large enough effect in the signal ratio in the repeat runs, not every such curve was filed as active; the % refers to the signal ratio; note: series mostly up to about 61 µM)
# Outline: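 After overnight attachment, reporter cells received test compounds, DMSO or positive controls and were incubated 5 hr at 37 C. FRET substrate was then added for 1.5 hr at room temperature before dual-emission fluorescence reading.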
# [3] = qHTS assay to identify small molecule agonists of the NFkB signaling pathway - cell viability counter screen (AID 1159515; calls by dose curve; note: series mostly up to about 61 µM; nearly all actives have a fitted effect of over 55% in size)
# Outline: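 Using the same wells as the NFkB reporter read, ME-180 NFkB-bla cells given compounds for 5 hr were assessed for viability via CellTiter-Glo, with luminescence taken after a 30 min room-temperature incubation.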
# [4] = qHTS assay to identify small molecule agonists of the endoplasmic reticulum stress response signaling pathway (AID 1159516; active = well fitted activation curve with a large enough effect in the signal ratio in the repeat runs, not every such curve was filed as active; the % refers to the signal ratio)
# Outline: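 An ESRE-bla HeLa cell assay: compounds were pin-transferred from DMSO onto overnight-plated cells and left 5 hr at 37 C. Substrate was then loaded for 2 hr at room temperature before reading fluorescence at 460 nm and 530 nm.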
# [5] = qHTS assay to identify small molecule agonists of the endoplasmic reticulum stress response signaling pathway - cell viability counter screen (AID 1159517; calls by dose curve;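 note: HeLa cells carrying an ER stress response element beta-lactamase reporter; series mostly up to about 61 µM; nearly all actives have a fitted effect of over 50% in size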)
# Outline: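 Counter-screen wells were identical to the reporter wells. Cells were plated at 1,500 per well and dosed for 5 hr, then read for luminescence 30 min after CellTiter-Glo addition.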
# [6] = target: Nuclear receptor ROR-gamma (Homo sapiens) (UniProt P51449); assay: qHTS assay to identify small molecule antagonists of the retinoid-related orphan receptor gamma (ROR-gamma) signaling pathway (AID 1159521; note: nearly all actives have a fitted effect of over 50% in size; note: potency is the fitted concentration of half-maximal effect)
# Outline: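 Decreased RORE-driven luciferase luminescence indicates antagonism. Tet-on RORγ CHO cells received compound, then 1 uM final doxycycline 2 h later; signal read after 16 h incubation.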
# [7] = qHTS assay to identify small molecule agonists of the AP-1 signaling pathway - cell viability counter screen (AID 1159525; calls by dose curve; note: nearly all actives have a fitted effect of over 55% in size)
# Outline: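 AP-1-bla ME-180 cells in Opti-MEM with 0.5% dialyzed FBS, compound exposure 5 h at 37 C in 15-point titration. Viability read in the same wells as ATP content by CellTiter-Glo luminescence, normalised to tetra-n-octylammonium bromide and DMSO controls.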
# [8] = qHTS assay to identify small molecule antagonists of the retinoid acid receptor (RAR) signaling pathway - cell viability counter screen (AID 1159551); note: nearly all actives have a fitted effect of over 35% in size
# Outline: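 Retinol-stimulated (1 uM final) C3RL4 cells, compound 6 h, 37 C; readout CellTiter-Glo luminescence (ATP) after 30 min RT incubation.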
# [9] = qHTS assay to identify small molecule agonists of the retinoic acid receptor (RAR) signaling pathway (AID 1159553); note: potency is the fitted concentration of half-maximal effect
# Outline: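 Reporter readout comes from luciferase under RARE control in C3RL4 cells; compound exposure lasts 6 hr at 37 C in 5% CO2, and luminescence is recorded following a 30 min room-temperature incubation with reagent.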
# [10] = qHTS assay to identify small molecule agonists of the AP-1 signaling pathway (AID 1159526; calls by dose curve)
# [11] = qHTS assay to identify small molecule agonists of the RXR signaling pathway - cell viability counter screen (AID 1159529);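 note: HEK 293T cells carrying an RXR-alpha UAS beta-lactamase reporter; series mostly up to about 77 µM; nearly all actives have a fitted effect of over 50% in size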
# Outline: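 In this parallel viability measure, GeneBLAzer RXR-alpha HEK 293T cells (2% charcoal-stripped FBS) were given a 5 hr preincubation, treated with compounds 16 hr at 37 C, and read by CellTiter-Glo luminescence.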
# [12] = qHTS assay to identify small molecule antagonists of the retinoic acid receptor (RAR) signaling pathway (AID 1159552; note: nearly all actives have a fitted effect of over 50% in size; note: potency is the fitted concentration of half-maximal effect)
# Outline: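 C3RL4 RARE-luc cells, overnight plating; retinol 1 uM final added right after compound; 6 hr 37 C; luciferase read at 30 min RT.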
# [13] = target: Retinoic acid receptor RXR-alpha (Homo sapiens) (UniProt P19793); assay: qHTS assay to identify small molecule agonists of the RXR signaling pathway (AID 1159527; calls by dose curve; note: nearly all actives have a fitted effect of over 35% in size)
# Retinoic acid receptor RXR-alpha (Homo sapiens), sequence (P19793 whole entry, looked up): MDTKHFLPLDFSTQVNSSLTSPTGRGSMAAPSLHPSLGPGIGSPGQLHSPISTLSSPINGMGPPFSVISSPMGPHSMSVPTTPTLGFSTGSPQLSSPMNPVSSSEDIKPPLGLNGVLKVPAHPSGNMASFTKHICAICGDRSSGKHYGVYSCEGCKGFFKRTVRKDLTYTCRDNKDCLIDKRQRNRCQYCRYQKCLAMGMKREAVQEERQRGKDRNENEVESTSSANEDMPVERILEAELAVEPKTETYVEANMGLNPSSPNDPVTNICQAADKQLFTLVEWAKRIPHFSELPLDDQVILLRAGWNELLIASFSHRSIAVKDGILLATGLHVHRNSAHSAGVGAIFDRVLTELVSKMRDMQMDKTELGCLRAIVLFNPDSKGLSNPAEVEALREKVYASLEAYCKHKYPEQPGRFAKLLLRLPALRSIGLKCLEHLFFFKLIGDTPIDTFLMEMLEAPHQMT
# Outline: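 16 hr incubation of compound-treated RXR-alpha-UAS-bla HEK 293T cells (2% charcoal-stripped FBS, 37 C) preceded a 2 hr room-temperature LiveBLAzer FRET substrate step and blue/green fluorescence measurement.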
# [14] = qHTS assay to identify small molecule antagonists of the retinoid-related orphan receptor gamma (ROR-gamma) signaling pathway - cell viability counter screen (AID 1159520); note: nearly all actives have a fitted effect of over 50% in size
# Outline: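 Tet-on ROR gamma CHO cells were given compounds for 2 hr, then doxycycline hyclate at 1 uM final, and incubated 16 hr at 37 C. Viability was measured as ATP content by CellTiter-Glo luminescence.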
# [15] = qHTS assay to identify small molecule antagonists of the estrogen related receptor (ERR) signaling pathway - cell viability counter screen (AID 1224818);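 note: series mostly up to about 46 µM; viability measured after 17.5 h of compound exposure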
# Outline: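 After a 6 h pre-incubation, ERR cells were dosed by pin tool with compounds, positive/negative controls or DMSO alone. Following 17.5 h at 37 C and 30 min with CellTiter-Fluor, fluorescence was recorded.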
# [16] = qHTS assay to identify small molecule antagonists of the estrogen related receptor signaling pathway with the pleiotropic PPARgamma coactivator (PGC) cell viability counter screen (AID 1224822;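 note: series mostly up to about 46 µM; viability read after 17.5 h compound exposure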)
# Outline: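 PGC/ERR cells were plated at 2,000 per well and allowed 6 h to settle before compound addition. Following 17.5 h at 37 C, CellTiter-Fluor reagent was added and fluorescence was read 30 min later.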
SMILES,Potency [1],outcome [2],outcome [3],outcome [4],outcome [5],Potency [6],outcome [7],Potency [8],Potency [9],outcome [10],Potency [11],Potency [12],Potency [13],Potency [14],outcome [15],outcome [16]
NC(=O)N(O)[C@@H]1COc2cc(OCc3ccccc3)ccc21,inactive,inactive,inactive,inactive,inactive,inactive,inactive,inactive,,,,,,,,
CCCCC/C(=C\c1ccccc1)CO,,inactive,inactive,inactive,inactive,inactive,,inactive,inactive,,,,,,,
O=C(c1ccc(O)cc1)c1ccc(Cl)cc1,,inactive,inactive,inactive,inactive,inactive,inactive,inactive,,inactive,inactive,inactive,,,,
CCCC1C(CC)=CC(CC)=CN1c1ccccc1 (centres undefined),,inactive,inactive,inactive,inactive,,inactive,inactive,,inactive,inactive,,inactive,,,
CC1(C)O[C@@H]2C[C@H]3[C@@H]4CCC5=CC(=O)C=C[C@]5(C)[C@H]4[C@@H](O)C[C@]3(C)[C@]2(C(=O)CO)O1,,inactive,inactive,inactive,inactive,,inactive,inactive,inactive,,inactive,,inactive,inactive,,
C[N+](C)(C)CCOC(N)=O,inactive,inactive,inactive,inactive,inactive,,inactive,inactive,inactive,,inactive,inactive,,inactive,inactive,inactive
CCc1cccc(N(C)C(N)=Nc2cccc3ccccc23)c1,,inactive,inactive,inactive,inactive,,inactive,inactive,inactive,,inactive,,inactive,inactive,inactive,inactive
NC(=O)Cn1c(=O)cc(CCN2CCN(c3nccc4sccc34)CC2)c2ccc(F)cc21,inactive,inactive,inactive,inactive,inactive,,inactive,inactive,,,,,,inactive,,
c1cc[c]([Bi]([c]2ccccc2)[c]2ccccc2)cc1,inactive,inactive,inactive,inactive,inactive,30.6 µM (active),inactive,inactive,,,,,,,,
CC(C)(CCl)c1ccccc1,inactive,inactive,inactive,inactive,inactive,inactive,inactive,inactive,,inactive,,inactive,,,,
O=C(N[C@@H](c1ccccc1)[C@@H]1CCCCN1)c1cccc(C(F)(F)F)c1Cl,,inactive,inactive,inactive,inactive,,inactive,inactive,,,inactive,,,inactive,,
CC(C)CCCCCCOC(=O)CCCCC(=O)OCCCCCCC(C)C,,inactive,inactive,inactive,inactive,,inactive,inactive,inactive,,inactive,inactive,,inactive,,
CC(=O)[C@H]1CC[C@H]2[C@@H]3C[C@H](C)C4=CC(=O)CC[C@]4(C)[C@H]3[C@@H](O)C[C@]12C,inactive,inactive,inactive,inactive,inactive,,inactive,inactive,inactive,,inactive,,,inactive,,
O=C(Nc1ccccc1)Nc1ccccc1,inactive,inactive,inactive,inactive,inactive,inactive,inactive,inactive,2.18 µM (active),inactive,,inactive,,,,
Fc1ccccc1[C@@H](F)COC1CCC(Nc2ncnc3[nH]ncc23)CC1 (some centres undefined),,inactive,inactive,inactive,inactive,12.2 µM (active),inactive,inactive,inactive,inactive,,,,,,
CC[C@H](NC(=O)c1cc(F)ccc1NS(=O)(=O)c1cccc2cccnc12)c1ccccc1,inactive,inactive,inactive,inactive,inactive,10.3 µM (active),inactive,inactive,inactive,,,inactive,,,,
CC(C)c1nnc2ccc(-c3ocnc3-c3cc(F)ccc3F)cn12,inactive,inactive,inactive,inactive,inactive,,,inactive,inactive,,inactive,27.3 µM (active),,inactive,,
CCCCC(=O)O[C@]1(C(=O)CO)CC[C@H]2[C@@H]3CCC4=CC(=O)CC[C@]4(C)[C@H]3[C@@H](O)C[C@@]21C,inactive,inactive,inactive,inactive,inactive,,inactive,inactive,inactive,,,inactive,,inactive,,
CC(COc1ccc(C(C)(C)C)cc1)OS(=O)OCCCl (centres undefined),inactive,inactive,inactive,inactive,inactive,24.5 µM (active),inactive,,inactive,inactive,inactive,3.88 µM (active),,,,
COCCOC,inactive,inactive,inactive,inactive,inactive,41.3 µM (active),inactive,,inactive,,inactive,6.54 µM (active),,,,
